From PubChem BioAssay (NCI)
The panel holds about 79,000 compounds, 15% with a hit somewhere; the sample as a whole holds those more often. Rule as the data show it: active = growth inhibition above about 70%; inactive = the rest. Where a SMILES comes first, the peptide text is derived from it. Bridges are numbered along the chain shown (N, C = ends). [ ]: non-standard residue; d: D form. The star is where a group is joined. ξ: configuration not given here. PhAc = O=C(Cc1ccccc1)*; ξP = O=C(O)C1CCCN1

Tests used:
[1] = NCI Yeast Anticancer Drug Screen. Data for the rad50 strain (AID 155);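 also: 0% = growth of vehicle-only cultures of the same strain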; conditions: S. cerevisiae rad50 strain growth inhibition; at 50.0 µM; stronger effect = higher value
In short: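 Relative growth inhibition (compound vs vehicle) was measured in yeast with a defined repair-gene alteration.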

[2] = NCI Yeast Anticancer Drug Screen. Data for the mec2-1 strain (AID 157); conditions: S. cerevisiae mec2-1 strain, at 50.0 µM, stronger effect = higher value
In short: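 Vehicle-treated cultures served as reference for growth inhibition of compound-exposed mec2-1 yeast.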

[3] = NCI Yeast Anticancer Drug Screen. Data for the sgs1 mgt1 strain (AID 161);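 also: 0% = growth of cultures given vehicle only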; conditions: S. cerevisiae sgs1 mgt1 strain, at 50.0 µM, stronger effect = higher value
In short: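 Read-out: growth inhibition vs vehicle controls. Cells: mutant yeast strain deficient in DNA damage repair.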

[4] = NCI Yeast Anticancer Drug Screen. Data for the cln2 rad14 strain (AID 165);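 also: 0% = growth equal to vehicle treated cultures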; conditions: S. cerevisiae cln2 rad14 strain, at 50.0 µM, stronger effect = higher value
In short: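 Each compound was tested on cln2 rad14 yeast. Inhibition of growth was calculated against vehicle-exposed controls.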

[5] = NCI Yeast Anticancer Drug Screen. Data for the bub3 strain (AID 167); conditions: S. cerevisiae bub3 mutant strain, at 50.0 µM, stronger effect = higher value
In short: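 Screening used yeast with an engineered genetic alteration affecting cell cycle control. Compound-exposed cultures were compared with vehicle cultures, and reduced growth was taken as inhibition.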

[6] = NCI Yeast Anticancer Drug Screen. Data for the mlh1 rad18 strain (AID 175); conditions: S. cerevisiae mlh1 rad18 strain growth inhibition; at 50.0 µM; stronger effect = higher value
In short: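 Vehicle-treated cultures served as the reference for growth inhibition in a yeast strain carrying DNA damage repair alterations exposed to each compound.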

Measured: growth inhibition

Nc1nnc(CCC(=O)Nc2cccc(C(F)(F)F)c2)n1N
inactive: [1] 4.85% | [2] 5.6% | [3] 7.3% | [4] -27.9% | [5] 9.65% | [6] 1.55%

N=c1ccccn1CC(O)COc1ccccc1 (stereo unspecified)
inactive: [1] -11.2% | [2] -9.6% | [3] -1.6% | [4] 1.1% | [5] 4.2% | [6] -5.8%

CCN(CC)c1ccc(/C=C\c2c(C)cnc3ccccc23)cc1
inactive: [1] 8.85% | [2] 10% | [3] 17.9% | [4] -24.4% | [5] 34.6% | [6] -9.45%

O=C(c1cc2ccccc2s1)c1ccccc1Cc1cccc2ccccc12
inactive: [1] 33.8% | [2] 7.25% | [3] 31.2% | [4] 21.2% | [5] 5.45% | [6] -0.75%

O=C(O)c1cc2ccc(Cl)cc2c2cc(C(F)(F)F)ccc12
inactive: [1] 2.25% | [2] 27.8% | [3] 27.2% | [4] 50.9% | [5] 27.2% | [6] 53.7%

CCCCNCC1COc2cccc(OCC)c2O1 (stereo unspecified)
inactive: [1] 17.1% | [2] -0.1% | [3] -2% | [4] 9.7% | [5] -6.75% | [6] 4%

CCCCCn1cnc2cc(N3CCOCC3)c([N+](=O)[O-])cc2c1=O
inactive: [1] 4.9% | [2] 34.9% | [3] 5.75% | [4] 8.2% | [5] 18.2% | [6] 14.3%

CCOc1nc(OCC)c2cnn(C)c2n1
inactive: [1] 6.3% | [2] 1.75% | [3] -3.55% | [4] -28.8% | [5] 7.55% | [6] -3.55%

CN1CN(C(=O)N2CN(C)C(=O)N(C)C2)CN(C)C1=O
inactive: [1] -10.8% | [2] -13.6% | [3] -23.6% | [4] 3.45% | [5] -14.2% | [6] -37.4%

Cn1c2ccccc2c2c3ccc[n+](C)c3ccc21
inactive: [1] 8% | [2] -2.9% | [3] 8.7% | [4] -57.5% | [5] -0.1% | [6] 2.1%

COc1cc(/C(=C\c2ccccc2N)C(=O)O)cc(Br)c1OC
inactive: [1] 9.35% | [2] -8.2% | [3] -11.2% | [4] 4.65% | [5] 0% | [6] 1.65%

CC1(C)CC2=C(Sc3ccccc3N2)C(=O)C1C(=O)C(=O)Nc1cc(Cl)ccc1Cl (stereo unspecified)
inactive: [1] -1.3% | [2] -6.95% | [3] -6.85% | [4] -28.3% | [5] -0.25% | [6] -9.55%

CSc1cnc2ccccc2c1Sc1c[nH]c2ccccc2c1=O
inactive: [1] -15% | [2] 3.65% | [3] 1.15% | [4] 11.8% | [5] -8.05% | [6] -12.4%

CC1CCOC(/C=C/c2ccccc2)O1 (stereo unspecified)
inactive: [1] -7.9% | [2] -6.7% | [3] 5.7% | [4] 30.1% | [5] 40.8% | [6] -1.75%

O=C1NC(=O)C(c2ccc(C(=O)O)cc2)N1 (stereo unspecified)
inactive: [1] -12.8% | [2] -10% | [3] 0.05% | [4] 8.45% | [5] -5.5% | [6] -2.25%

O=C(C[n+]1ccccc1Cc1ccccc1)c1ccccc1
inactive: [1] -6.6% | [2] -4.2% | [3] -14% | [4] -11.6% | [5] -11.4% | [6] -17.9%

O=C(CBr)Nc1ccccc1[N+](=O)[O-]
inactive: [1] 8.3% | [2] -1.35% | [3] 5.8% | [4] 0.4% | [5] 6.05% | [6] -5.4%

CC(=O)Nc1nc(C)c(CC/C=C/c2ccc([N+](=O)[O-])cc2)c(Cl)n1
inactive: [1] 8.9% | [2] 32.9% | [3] 38% | [4] -6.35% | [5] 27.2% | [6] 53%

CCCC(C)C(=O)OC1CCCCC1 (stereo unspecified)
inactive: [1] 9.35% | [2] 1.3% | [3] -0.85% | [4] -21.4% | [5] 7.6% | [6] 3%

Oc1ccc2ccc3[nH]cnc3c2c1
inactive: [1] -22.5% | [2] -25.4% | [3] -9% | [4] 2.1% | [5] -8.9% | [6] 0.15%

C[N+](C)(C)C/C=C/C[N+](C)(C)C
inactive: [1] 9.85% | [2] -3.1% | [3] -5.95% | [4] -22.3% | [5] 0.85% | [6] 1.85%

C[N+](C)(C)CCc1ccccc1
inactive: [1] 1.9% | [2] -3.15% | [3] -0.85% | [4] -26.4% | [5] -12.9% | [6] 16.1%

CCc1c(C(=O)OC)c(C(=O)OC)c(-c2ccc(C)cc2)n1CCn1c(CC)c(C(=O)OC)c(C(=O)OC)c1-c1ccc(C)cc1
inactive: [1] -0.55% | [2] 0.3% | [3] -26.1% | [4] -0.6% | [5] -3.15% | [6] 17.9%

CC(=O)N1CC(C)(C)c2c(C)c(O)c(C)c(C)c21
inactive: [1] -16.1% | [2] -22.3% | [3] -15.4% | [4] 17.1% | [5] 8.45% | [6] 0.3%

Brc1ccccc1-c1nc2ccccc2[nH]1
inactive: [1] 4.1% | [2] -4.4% | [3] 4% | [4] -63% | [5] -6.1% | [6] -2.55%

CNc1ccc(O)cc1
inactive: [1] 3.6% | [2] 6.9% | [3] 5.75% | [4] -24.4% | [5] -0.05% | [6] 15.4%

O=[N+]([O-])c1cccc(OCC2CO2)c1 (stereo unspecified)
inactive: [1] 9% | [2] -23.8% | [3] -0.75% | [4] -13.2% | [5] -2.1% | [6] 34.5%

Cc1cccc(C)c1NC(=S)N(CCC#N)C1CC(C)CC(C)(C)C1 (stereo unspecified)
inactive: [1] 3.45% | [2] 4.35% | [3] 19.6% | [4] -2.8% | [5] 19.9% | [6] -20%

CC(=O)c1sc(/N=C\c2c(O)c3ccccc3oc2=O)nc1C
inactive: [1] -53.5% | [2] -49.6% | [3] -40.2% | [4] -3.25% | [5] -36.2% | [6] -33.8%

N#CC1=CN(Cc2ccccc2)C(c2ccccc2)C=C1 (stereo unspecified)
inactive: [1] 23.2% | [2] -2.15% | [3] -3.9% | [4] 4.65% | [5] 35.9% | [6] 27%

N#C/C(=C/c1ccc(Cl)cc1)C(=O)O
inactive: [1] 6.35% | [2] -2.35% | [3] -13.3% | [4] 6.35% | [5] -0.15% | [6] 21.1%

O=C(Cc1ccccc1)N[C@@H]1COC(=O)C2CCCN2C(=O)[C@@H]2CCCN2C1=O (stereo partly specified) (PhAc-[dS]-Pro-[ξP]; ester 1-C)
inactive: [1] -11.6% | [2] -1.7% | [3] 4.25% | [4] 27.4% | [5] 12.3% | [6] 0.65%

NCC(=O)NC1CCCCC1
inactive: [1] 30.6% | [2] 1.85% | [3] -8.45% | [4] 25.4% | [5] -3.65% | [6] 5.3%

COc1cccc(NC(=S)Nn2c(C)nc3ccccc3c2=O)c1
inactive: [1] -25.2% | [2] -14% | [3] -17.1% | [4] 0.25% | [5] -11.3% | [6] -28.6%

CCOC(=O)c1c(C(=O)Nc2ccccc2)c(-c2ccccc2)n(NC(=O)c2cccc(Cl)c2)c1C
inactive: [1] 18.1% | [2] 10.3% | [3] 3.9% | [4] 7.2% | [5] -4.85% | [6] 21.5%

CC(=O)OCC1OC(n2cc([N+](=O)[O-])c(=O)[nH]c2=O)C(OC(C)=O)C(OC(C)=O)C1OC(C)=O (stereo unspecified)
inactive: [1] -12.8% | [2] 9.9% | [3] -8.65% | [4] -20% | [5] 12.8% | [6] -35.1%

CCOCC/C(=N\Nc1ccc([N+](=O)[O-])cc1[N+](=O)[O-])c1ccccc1
inactive: [1] 19.8% | [2] 5.85% | [3] 11.2% | [4] 19.6% | [5] 30% | [6] 9.55%

Cn1c(=O)c2[nH]c(SCCc3ccccc3)nc2n(C)c1=O
inactive: [1] 0.65% | [2] 0.05% | [3] 6.15% | [4] -39.1% | [5] 10.3% | [6] -2.75%

CC(C)(C)OC(=O)N1CCc2c(n(C/C=C/c3ccccc3)[nH]c2=O)C1
inactive: [1] -30.2% | [2] -14.3% | [3] -4.85% | [4] -0.3% | [5] 1.55% | [6] -19.4%

CCN(CC)CCN1C(=O)N(CCN(CC)CC)C(=O)C(CC)(CC)C1=O
inactive: [1] 13.9% | [2] -2.15% | [3] 12.5% | [4] 22.9% | [5] -1.65% | [6] 34.1%

c1csc(-c2cc(-c3ccsc3)c(-c3ccsc3)s2)c1
inactive: [1] -37.5% | [2] -48.4% | [3] -33.6% | [4] -5.35% | [5] -15.9% | [6] -8.6%
